This is a sample that favours compounds with a hit; in the whole collection about 21% have one here.
Pf growth 96h – inhibits malaria parasite growth, 96 h; 6.9% of 320,000 active; P. falciparum luciferase reporter growth, 96 h; AID 504834; Potency, µM (titrated, usually from 28.7 µM), usual class: inhibitors
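Delayed-death screen, second-generation endpoint: infected erythrocytes, 2% hematocrit, 0.05% parasitemia final; 96 hours at 37 C, 5% CO2; luciferase detection reagent; luminescence decrease equals reduced growth.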
Cycloheximide cs – counter-screen hit for Shiga toxin inhibitors, cycloheximide; cell reporter, cycloheximide protein synthesis inhibition counterscreen; max response, %; 12% of 300,000 active; AID 2314; in the data active = max response mostly above about 13%, no sharp cut-off; inactive = mostly below about 14%; also: read at 38.3 µM for the half of the compounds with a filed dose
Shiga toxin inh – Shiga toxin inhibition. 9.2% of 290,000 active. inhibition, % at 38.7 µM. Vero cells, Shiga toxin protein synthesis inhibition reporter; in the data active = inhibition mostly above about 28%, no sharp cut-off; inactive = mostly below about 43%
NS1 inh – inhibitors of influenza NS1 protein function | Potency, µM (titrated, usually from 46.1 µM) | 0.4% of 270,000 active; calls by dose curve; also: actives are rising curves; nearly all actives have a fitted effect of over 50% in size
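In this qHTS, NS1 from influenza A is expressed in budding yeast, where it slows growth. Cells are switched from glucose to 2% galactose medium (pH 6.0, -URA), treated with compound, and growth recovery is read at OD600.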
Pf growth 48h – inhibits P. falciparum growth in the first generation, 48 h; P. falciparum luciferase growth in erythrocytes, 48 h; 5.9% of 310,000 active; Potency, µM (titrated, usually from 28.7 µM), hits mostly inhibitors; AID 504832
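Compounds are pin-transferred into medium, infected erythrocytes (2% hematocrit, 0.1% parasitemia final) are added, and plates sit one parasite generation at 37 C in 5% CO2. Detection reagent is then added and luminescence measured.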
Giardia FBPA inh – blocks Giardia fructose-bisphosphate aldolase activity | AID 2451 | Potency, µM (highest dose often 59.6 µM), hits mostly inhibitors | 0.71% of 290,000 active | purified Giardia FBPA | A8B2U2; also: nearly all actives have a fitted effect of over 55% in size
Target sequence (A8B2U2 whole entry, looked up): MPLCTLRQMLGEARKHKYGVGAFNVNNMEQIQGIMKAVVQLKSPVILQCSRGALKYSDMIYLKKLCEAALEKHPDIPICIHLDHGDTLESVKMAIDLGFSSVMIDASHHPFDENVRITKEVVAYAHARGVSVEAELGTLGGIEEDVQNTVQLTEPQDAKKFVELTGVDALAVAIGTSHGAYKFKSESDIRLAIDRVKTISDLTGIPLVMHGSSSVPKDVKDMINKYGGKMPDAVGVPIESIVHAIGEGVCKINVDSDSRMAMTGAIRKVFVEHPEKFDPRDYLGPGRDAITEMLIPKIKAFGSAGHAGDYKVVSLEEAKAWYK
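Giardia FBPA (40 nM reagent) was preincubated 10 min at RT with compound (up to 57.5 uM final), then substrate plus GAPDH/TPI/NAD/arsenate coupling system with diaphorase/resazurin was added; resorufin fluorescence (525/598 nm) was read after 20 min.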
Each line names hits and unclear results; the compound was inactive in the other large screens. Unless noted, calls follow the shape of the dose curve; as a rule, active = well fitted curve in the direction sought with a large enough effect; inconclusive = small, poorly fitted or top-dose-only effect, or another doubt; inactive = no such curve, though single readings can be large; an effect the other way counts as inactive or inconclusive.

COc1ccc(CCN2CC(C(=O)NC3CCOCC3)CCC2=O)cc1 (stereo not given)	none
C/C(=N\NC(=O)c1ccc(Br)cc1)c1ccccc1	Cycloheximide cs 55, Shiga toxin inh 113
COc1ccc(C2C(C#N)=C(C)NC3=C2C(=O)c2ccccc23)cc1 (stereo not given)	Pf growth 96h inconclusive
O=C(CN1CCN(C(=O)c2ccco2)CC1)Nc1ccc(F)cc1F	Pf growth 96h inconclusive, Cycloheximide cs 24, Shiga toxin inh 36
CCN(Cc1ccccc1)C(=O)c1cc(COc2c(F)cccc2F)on1	Cycloheximide cs 12.9
CC(=O)Nc1ccc(S(=O)(=O)Nc2cccc(-c3cn4cccnc4n3)c2)cc1	Pf growth 48h inconclusive (no result: NS1 inh)
CCOCc1c(C(=O)Nc2ccc3nc(N4CCOCC4)sc3c2)oc2ccccc12	Pf growth 96h inconclusive, Pf growth 48h 15µM (no result: Cycloheximide cs, Shiga toxin inh, NS1 inh, Giardia FBPA inh)
CSc1c(CC(=O)Nc2ccccc2C(F)(F)F)n(Cc2ccccc2)c2ccccc12	Pf growth 96h 9.28µM, Pf growth 48h inconclusive
CCOc1ccc(S(=O)(=O)NCCC(=O)N2CCN(Cc3ccccc3)CC2)cc1	Pf growth 48h inconclusive (no result: Cycloheximide cs, Shiga toxin inh, NS1 inh, Giardia FBPA inh)
Cc1ccc(NC(=S)Nc2cccc3ccccc23)cc1	Cycloheximide cs 89.7, Shiga toxin inh 78.2, Pf growth 48h inconclusive, Giardia FBPA inh inconclusive
CCOc1ccc(CCN2C(=O)C(=O)N([C@H](CCCN(C)Cc3ccccc3)CNCc3ccccc3)C[C@@H]2C(C)C)cc1	Pf growth 96h 3.7µM, Pf growth 48h 9.28µM
CCOc1cc(-c2noc(N)c2C(=O)OC)cc(OCC)c1OCC	Pf growth 96h 12µM
Cc1cc(C(C)(C)C)oc1C(=O)N(CC(=O)NC1CCCC1)c1cccc(C(F)(F)F)c1	Pf growth 96h 12µM, Pf growth 48h 9.3µM
COc1cc(C2SCC(=O)N2Cc2ccccc2)ccc1O (stereo not given)	Pf growth 96h 9.3µM
O=C(OCC#CCSc1nc2ccccc2s1)c1ccco1	Cycloheximide cs 37
COc1ccc(/C=C2/N=C3CCCCCN3C2=O)cc1OC	Shiga toxin inh 11
N#CCC1c2ccccc2CCN1C(=O)Nc1ccc(C(F)(F)F)cc1 (stereo not given)	Pf growth 96h 5.9µM, Pf growth 48h 13µM
C=Cc1cccc(NC(=O)COc2ccccc2)c1	Pf growth 96h inconclusive, Cycloheximide cs 35
O=Cc1ccsc1B(O)O	none (no result: Pf growth 96h, Cycloheximide cs, Shiga toxin inh, NS1 inh, Pf growth 48h)
c1ccc(COc2cccc(CN3CCc4ccccc4C3)c2)cc1	Pf growth 96h inconclusive, Cycloheximide cs 41, Shiga toxin inh 105
COc1ccc(C(=O)N2CCN(c3cccc(Cl)c3)CC2)cc1	none
Cc1c(C(=O)NCCCN2CCCC2=O)oc2ccccc12	Pf growth 96h inconclusive, Cycloheximide cs 27, Shiga toxin inh 72
CCN(CC)c1ccc(N=Cc2ccccc2[N+](=O)[O-])cc1	Pf growth 48h 2.33µM, Giardia FBPA inh inconclusive
COC[C@@H](O)[C@@H](OC)[C@H](OC)[C@H](Cc1c(OC)cc(OC)cc1OC)OC	none (no result: Pf growth 96h, Cycloheximide cs, Shiga toxin inh, NS1 inh, Pf growth 48h)
Cc1cccc(CCNC(=O)c2cccc(NC3=NC4CS(=O)(=O)CC4S3)c2)c1 (stereo not given)	Pf growth 96h 15µM
CC(=O)COc1cc2c(-c3cc4ccccc4o3)cc(=O)oc2cc1C	Pf growth 96h inconclusive
Cc1ccc(S(=O)(=O)N/N=C/c2ccc(O)c(O)c2)cc1[N+](=O)[O-]	Cycloheximide cs 45, Shiga toxin inh 128
Oc1sc(C=Nc2ccc(F)cc2)c2ccccc12	Pf growth 96h 3.3µM, Cycloheximide cs 57, Shiga toxin inh 13, Pf growth 48h 4.7µM
O=C(O)CSCC(=O)NCc1c(Cl)cccc1Oc1ccccc1	none
CN(C)c1ccc(-c2nc(N(C)C)c3ccccc3n2)cc1	none (no result: Pf growth 96h, Cycloheximide cs, Shiga toxin inh, NS1 inh, Pf growth 48h)
CCn1c(-c2ccc(-c3ccccc3)cc2)c[nH]c1=S	Pf growth 96h 4.7µM (no result: Pf growth 48h)
CC1CCN(CCCC(=O)c2ccc(F)cc2)CC1	Pf growth 96h inconclusive (no result: NS1 inh)
COc1cc2c(c(OC)c1OC)CCc1cnoc1-2	Pf growth 96h inconclusive, Pf growth 48h inconclusive
COCc1cc(=O)[nH]c(Cc2c(Cl)cccc2Cl)n1	none
Cc1ccc(OCc2nnc(SCC(=O)c3cccs3)n2-c2ccccc2)cc1C	Pf growth 96h inconclusive, Cycloheximide cs 30.7, Shiga toxin inh 72.5
Cn1nc(C(C)(C)C)c([N+](=O)[O-])c1C(=O)N1CCCCCC1	none
Nn1c(Nc2ccccc2)nc2ccccc21	Cycloheximide cs 36, Shiga toxin inh 58
CCCCn1c(SCC(=O)NCCCOC)nc2c(sc3ccccc32)c1=O	none (no result: Pf growth 96h, NS1 inh, Pf growth 48h, Giardia FBPA inh)
COc1ccc(C(Nc2cc(C)ccn2)c2ccc3ccc(C)nc3c2O)cc1 (stereo not given)	Pf growth 48h inconclusive
CCCCCc1cc(=O)oc2c(C(CCN3CCCCC3)c3ccc(OC)cc3)c(OC)cc(OC)c12 (stereo not given)	Pf growth 96h 2.6µM, Pf growth 48h 3.3µM
COc1cc(/C=C(\C#N)C(=O)NCC2CCCO2)c([N+](=O)[O-])cc1OC (stereo not given)	Giardia FBPA inh inconclusive
O=C(COc1ncnc2sccc12)NC1CCS(=O)(=O)C1 (stereo not given)	none
CC(C)(C)C(=O)CN1C(=O)NC(c2ccccc2)(c2ccccc2)C1=O	Pf growth 96h inconclusive, Pf growth 48h inconclusive
CC1(CC(=O)N/N=C/c2cc3c(cc2Br)OCO3)OCCO1	Pf growth 96h inconclusive (no result: NS1 inh)
CCOC(=O)c1c(NC(=S)Nc2cc([N+](=O)[O-])ccc2OC)sc2c1CCCCC2	Pf growth 96h inconclusive
O=C(Cn1c(=O)oc2ccc(Cl)cc21)Nc1ccon1	none
Cc1nc2cc(NC(=O)N3c4ccccc4CC3C)ccc2o1 (stereo not given)	Cycloheximide cs 42.2, Shiga toxin inh 73.2, Giardia FBPA inh inconclusive (no result: Pf growth 96h)
COCCNC(=O)CN1C(=O)COc2ccc(S(=O)(=O)N3CC(C)CC(C)C3)cc21 (stereo not given)	none
COc1ccc(N2CCN(CCCNC(=O)C(=O)c3c(C)[nH]c4ccccc34)CC2)cc1	Pf growth 96h inconclusive, Pf growth 48h 5.2µM (no result: Giardia FBPA inh)
Cc1nc2sc3c(c2c(=O)n1/N=C/c1cccnc1)CCCC3	Pf growth 96h inconclusive, Pf growth 48h inconclusive (no result: NS1 inh)
COc1cc(OC)cc(C(=O)NCC(=O)NC(C)c2ccccc2)c1 (stereo not given)	none
CC(OC(=O)CCC1CCCCC1)C(=O)Nc1ccc(S(N)(=O)=O)cc1 (stereo not given)	none (no result: Cycloheximide cs, Shiga toxin inh, NS1 inh, Giardia FBPA inh)
COc1ccc(-c2nc3c(n2O)CCc2c-3no[n+]2[O-])cc1	Cycloheximide cs 13.3
CCc1ccccc1N(C1=NCCCS1)S(=O)(=O)c1ccc(C(C)(C)C)cc1	Pf growth 48h inconclusive
NC(=O)[C@@H]1CCCN1C(=O)c1cc(COc2ccc(F)cc2F)on1	none (no result: Giardia FBPA inh)

Assay outcomes (PubChem)
